Columns and labels:
[1] = system: Proto-oncogene tyrosine-protein kinase receptor Ret (Homo sapiens), P07949 [Y791F]; settings: at 1 µM
[2] = molecular target: Macrophage-stimulating protein receptor (Homo sapiens) (UniProt Q04912); settings: at 0.1 µM
[3] = molecular target: Macrophage-stimulating protein receptor (Homo sapiens) (UniProt Q04912); settings: at 1 µM
[4] = molecular target: Proto-oncogene tyrosine-protein kinase ROS (Homo sapiens) (UniProt P08922); settings: at 0.1 µM
[5] = molecular target: Proto-oncogene tyrosine-protein kinase ROS (Homo sapiens) (UniProt P08922); settings: at 1 µM
[6] = molecular target: Proto-oncogene tyrosine-protein kinase Src (Homo sapiens) (UniProt P12931); settings: at 0.1 µM
Sequence of Proto-oncogene tyrosine-protein kinase Src (Homo sapiens) (P12931 2-536 limits assumed): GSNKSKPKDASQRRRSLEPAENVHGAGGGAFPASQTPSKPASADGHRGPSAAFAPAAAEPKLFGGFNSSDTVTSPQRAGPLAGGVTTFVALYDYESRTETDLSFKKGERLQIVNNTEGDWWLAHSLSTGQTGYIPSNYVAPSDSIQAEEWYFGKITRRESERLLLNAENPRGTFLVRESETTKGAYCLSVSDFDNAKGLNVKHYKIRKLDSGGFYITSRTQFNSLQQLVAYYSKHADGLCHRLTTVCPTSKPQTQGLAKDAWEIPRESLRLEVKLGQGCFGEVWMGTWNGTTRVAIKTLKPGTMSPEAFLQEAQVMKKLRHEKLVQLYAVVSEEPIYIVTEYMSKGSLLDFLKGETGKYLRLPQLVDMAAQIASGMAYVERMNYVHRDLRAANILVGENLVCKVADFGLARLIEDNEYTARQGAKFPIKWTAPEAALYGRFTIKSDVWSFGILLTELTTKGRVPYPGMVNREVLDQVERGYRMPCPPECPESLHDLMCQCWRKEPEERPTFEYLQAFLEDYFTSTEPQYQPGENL

[7] = molecular target: Proto-oncogene tyrosine-protein kinase Src (Homo sapiens) (UniProt P12931); settings: at 1 µM
[8] = molecular target: Tyrosine-protein kinase Srms (Homo sapiens) (UniProt Q9H3Y6); settings: at 0.1 µM
Sequence of Tyrosine-protein kinase Srms (Homo sapiens) (Q9H3Y6 whole entry): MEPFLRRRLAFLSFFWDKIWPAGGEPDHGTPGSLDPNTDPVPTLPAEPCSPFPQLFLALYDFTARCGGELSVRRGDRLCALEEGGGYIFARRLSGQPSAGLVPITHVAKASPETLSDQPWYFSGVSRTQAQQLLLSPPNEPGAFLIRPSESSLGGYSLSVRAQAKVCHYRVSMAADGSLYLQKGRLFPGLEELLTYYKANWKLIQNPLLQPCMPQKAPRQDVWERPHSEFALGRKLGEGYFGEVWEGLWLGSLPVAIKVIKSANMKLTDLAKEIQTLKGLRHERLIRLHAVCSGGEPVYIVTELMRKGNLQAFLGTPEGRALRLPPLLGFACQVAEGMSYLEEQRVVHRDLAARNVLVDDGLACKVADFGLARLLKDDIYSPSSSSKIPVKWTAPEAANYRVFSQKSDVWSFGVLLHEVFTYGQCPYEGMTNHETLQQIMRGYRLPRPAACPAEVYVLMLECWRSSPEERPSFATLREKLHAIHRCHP

[9] = molecular target: Tyrosine-protein kinase Srms (Homo sapiens) (UniProt Q9H3Y6); settings: at 1 µM
[10] = molecular target: Tyrosine-protein kinase SYK (Homo sapiens) (UniProt P43405); settings: at 0.1 µM
[11] = molecular target: Tyrosine-protein kinase SYK (Homo sapiens) (UniProt P43405); settings: at 1 µM
[12] = molecular target: T1, Tyrosine-protein kinase Tec (Homo sapiens) (UniProt P42680); settings: at 0.1 µM
T1 sequence (whole entry): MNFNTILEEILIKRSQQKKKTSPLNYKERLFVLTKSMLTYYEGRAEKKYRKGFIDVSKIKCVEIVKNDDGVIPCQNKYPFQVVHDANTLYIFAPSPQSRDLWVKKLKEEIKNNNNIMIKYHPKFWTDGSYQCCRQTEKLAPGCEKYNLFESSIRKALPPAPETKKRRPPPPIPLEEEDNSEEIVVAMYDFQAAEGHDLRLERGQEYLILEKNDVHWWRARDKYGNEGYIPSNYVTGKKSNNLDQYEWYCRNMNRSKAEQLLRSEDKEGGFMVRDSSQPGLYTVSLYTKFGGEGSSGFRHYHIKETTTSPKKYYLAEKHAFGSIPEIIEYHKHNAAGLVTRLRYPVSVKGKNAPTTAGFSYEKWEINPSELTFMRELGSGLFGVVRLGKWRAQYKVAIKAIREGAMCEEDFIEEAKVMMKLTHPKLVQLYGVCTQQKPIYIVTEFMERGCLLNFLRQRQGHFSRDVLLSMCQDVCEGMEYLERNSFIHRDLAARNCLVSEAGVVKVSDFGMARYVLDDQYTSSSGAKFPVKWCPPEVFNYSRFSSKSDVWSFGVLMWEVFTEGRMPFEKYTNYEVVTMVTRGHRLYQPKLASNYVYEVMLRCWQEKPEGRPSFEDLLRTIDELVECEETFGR

[13] = molecular target: T1, Tyrosine-protein kinase Tec (Homo sapiens); settings: at 1 µM
[14] = molecular target: Angiopoietin-1 receptor (Homo sapiens) (UniProt Q02763); settings: at 0.1 µM
Sequence of Angiopoietin-1 receptor (Homo sapiens) (Q02763 whole entry): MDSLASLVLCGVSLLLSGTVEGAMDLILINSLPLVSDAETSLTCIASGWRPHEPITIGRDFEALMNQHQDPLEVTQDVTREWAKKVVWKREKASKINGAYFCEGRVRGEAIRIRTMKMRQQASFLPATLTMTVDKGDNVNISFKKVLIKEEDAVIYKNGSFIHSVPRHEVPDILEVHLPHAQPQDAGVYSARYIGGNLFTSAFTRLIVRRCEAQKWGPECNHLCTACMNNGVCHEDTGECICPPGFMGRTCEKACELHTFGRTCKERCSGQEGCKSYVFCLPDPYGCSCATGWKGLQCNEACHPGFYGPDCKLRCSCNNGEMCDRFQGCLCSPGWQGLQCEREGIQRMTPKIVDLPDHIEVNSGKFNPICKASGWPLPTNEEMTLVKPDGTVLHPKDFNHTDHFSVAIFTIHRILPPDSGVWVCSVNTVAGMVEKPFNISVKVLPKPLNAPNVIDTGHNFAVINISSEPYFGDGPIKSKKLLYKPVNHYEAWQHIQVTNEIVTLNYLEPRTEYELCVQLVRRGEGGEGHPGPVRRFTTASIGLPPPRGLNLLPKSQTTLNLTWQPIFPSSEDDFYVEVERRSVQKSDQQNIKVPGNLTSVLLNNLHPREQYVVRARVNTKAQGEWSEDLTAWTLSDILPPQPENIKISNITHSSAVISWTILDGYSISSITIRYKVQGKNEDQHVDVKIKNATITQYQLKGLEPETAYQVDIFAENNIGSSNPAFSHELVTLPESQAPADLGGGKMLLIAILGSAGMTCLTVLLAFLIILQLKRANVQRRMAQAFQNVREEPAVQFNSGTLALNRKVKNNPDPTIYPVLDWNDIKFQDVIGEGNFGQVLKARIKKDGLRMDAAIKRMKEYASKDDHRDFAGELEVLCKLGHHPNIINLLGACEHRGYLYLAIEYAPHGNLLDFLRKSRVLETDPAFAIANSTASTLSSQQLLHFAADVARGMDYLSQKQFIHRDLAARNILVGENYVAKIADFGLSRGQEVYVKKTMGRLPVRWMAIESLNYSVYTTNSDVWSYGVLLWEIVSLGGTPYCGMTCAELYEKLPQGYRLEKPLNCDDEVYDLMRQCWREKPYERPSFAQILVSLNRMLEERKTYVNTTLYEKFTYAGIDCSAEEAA

[15] = molecular target: Angiopoietin-1 receptor (Homo sapiens) (UniProt Q02763); settings: at 1 µM
[16] = molecular target: T2, Non-receptor tyrosine-protein kinase TNK1 (Homo sapiens) (UniProt Q13470); settings: at 0.1 µM
T2 sequence (whole entry): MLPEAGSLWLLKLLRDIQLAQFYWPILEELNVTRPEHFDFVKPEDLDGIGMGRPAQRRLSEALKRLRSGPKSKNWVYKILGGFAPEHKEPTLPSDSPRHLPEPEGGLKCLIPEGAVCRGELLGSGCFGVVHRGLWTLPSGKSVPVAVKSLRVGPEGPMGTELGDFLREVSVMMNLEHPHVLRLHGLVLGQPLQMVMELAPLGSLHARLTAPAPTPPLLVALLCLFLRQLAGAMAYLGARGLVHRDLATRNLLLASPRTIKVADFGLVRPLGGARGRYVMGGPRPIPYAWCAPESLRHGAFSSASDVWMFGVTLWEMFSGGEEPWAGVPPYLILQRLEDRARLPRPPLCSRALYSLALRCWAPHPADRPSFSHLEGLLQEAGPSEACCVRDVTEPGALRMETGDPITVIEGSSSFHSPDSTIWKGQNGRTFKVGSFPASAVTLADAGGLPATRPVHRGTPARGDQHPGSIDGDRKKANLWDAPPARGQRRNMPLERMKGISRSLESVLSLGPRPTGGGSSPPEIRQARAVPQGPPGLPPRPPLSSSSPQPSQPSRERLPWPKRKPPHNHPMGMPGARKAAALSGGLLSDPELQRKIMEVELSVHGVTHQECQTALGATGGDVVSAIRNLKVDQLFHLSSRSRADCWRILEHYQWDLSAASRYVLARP

[17] = molecular target: T2, Non-receptor tyrosine-protein kinase TNK1 (Homo sapiens); settings: at 1 µM
[18] = molecular target: Activated CDC42 kinase 1 (Homo sapiens) (UniProt Q07912); settings: at 0.1 µM
Sequence of Activated CDC42 kinase 1 (Homo sapiens) (Q07912 whole entry, looked up): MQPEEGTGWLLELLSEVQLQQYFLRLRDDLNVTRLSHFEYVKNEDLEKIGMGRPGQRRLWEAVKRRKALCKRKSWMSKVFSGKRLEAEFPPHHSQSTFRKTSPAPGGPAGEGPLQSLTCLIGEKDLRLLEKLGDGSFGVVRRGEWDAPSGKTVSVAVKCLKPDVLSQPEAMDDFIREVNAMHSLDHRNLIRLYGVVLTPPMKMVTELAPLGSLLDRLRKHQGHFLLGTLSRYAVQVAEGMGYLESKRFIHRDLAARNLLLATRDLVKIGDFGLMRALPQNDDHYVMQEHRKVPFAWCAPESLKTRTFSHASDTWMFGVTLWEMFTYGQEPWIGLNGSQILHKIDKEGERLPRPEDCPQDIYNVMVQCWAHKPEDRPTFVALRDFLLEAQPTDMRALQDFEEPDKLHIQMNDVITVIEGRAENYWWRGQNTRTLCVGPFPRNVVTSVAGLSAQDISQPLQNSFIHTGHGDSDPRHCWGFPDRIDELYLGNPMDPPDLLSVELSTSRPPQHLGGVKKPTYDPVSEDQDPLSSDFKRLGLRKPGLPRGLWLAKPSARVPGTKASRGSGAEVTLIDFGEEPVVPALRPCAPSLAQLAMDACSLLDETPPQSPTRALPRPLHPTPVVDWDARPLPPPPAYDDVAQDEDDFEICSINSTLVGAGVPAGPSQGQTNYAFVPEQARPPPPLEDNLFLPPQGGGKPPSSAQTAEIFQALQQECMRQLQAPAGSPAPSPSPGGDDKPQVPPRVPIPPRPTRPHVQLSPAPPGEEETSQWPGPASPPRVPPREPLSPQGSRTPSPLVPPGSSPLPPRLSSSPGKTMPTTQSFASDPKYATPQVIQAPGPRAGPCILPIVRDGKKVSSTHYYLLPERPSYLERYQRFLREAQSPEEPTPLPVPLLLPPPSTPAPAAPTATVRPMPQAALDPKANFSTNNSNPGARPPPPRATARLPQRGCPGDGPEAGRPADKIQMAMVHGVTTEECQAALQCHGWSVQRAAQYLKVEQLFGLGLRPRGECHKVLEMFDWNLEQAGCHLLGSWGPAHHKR

[19] = molecular target: Activated CDC42 kinase 1 (Homo sapiens) (UniProt Q07912); settings: at 1 µM
[20] = molecular target: High affinity nerve growth factor receptor (Homo sapiens) (UniProt P04629); settings: at 0.1 µM;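 note: each value is a mean of replicate percent inhibition readings against TRKA kinase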
Sequence of High affinity nerve growth factor receptor (Homo sapiens) (P04629 33-796 limits assumed): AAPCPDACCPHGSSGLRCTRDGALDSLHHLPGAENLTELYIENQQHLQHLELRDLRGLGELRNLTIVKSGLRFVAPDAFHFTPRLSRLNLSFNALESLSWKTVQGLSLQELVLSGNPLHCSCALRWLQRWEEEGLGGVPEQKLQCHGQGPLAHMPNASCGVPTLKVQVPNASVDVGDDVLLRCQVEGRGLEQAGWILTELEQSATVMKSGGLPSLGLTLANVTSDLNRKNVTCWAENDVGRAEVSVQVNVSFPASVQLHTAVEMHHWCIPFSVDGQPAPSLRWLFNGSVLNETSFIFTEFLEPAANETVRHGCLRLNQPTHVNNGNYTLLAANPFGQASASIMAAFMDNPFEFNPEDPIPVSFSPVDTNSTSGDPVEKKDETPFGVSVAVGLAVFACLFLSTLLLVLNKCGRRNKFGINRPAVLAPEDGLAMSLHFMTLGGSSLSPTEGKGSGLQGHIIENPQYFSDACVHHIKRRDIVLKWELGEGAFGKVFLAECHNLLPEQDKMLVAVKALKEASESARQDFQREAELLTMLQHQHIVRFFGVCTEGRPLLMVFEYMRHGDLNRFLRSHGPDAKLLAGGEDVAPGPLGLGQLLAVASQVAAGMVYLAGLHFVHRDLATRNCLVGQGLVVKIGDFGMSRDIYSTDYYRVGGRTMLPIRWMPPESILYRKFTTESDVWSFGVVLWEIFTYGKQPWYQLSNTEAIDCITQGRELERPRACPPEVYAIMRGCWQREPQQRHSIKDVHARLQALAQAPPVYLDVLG

Sequence of Proto-oncogene tyrosine-protein kinase receptor Ret (Homo sapiens), P07949 [Y791F] (P07949 whole entry Y791F): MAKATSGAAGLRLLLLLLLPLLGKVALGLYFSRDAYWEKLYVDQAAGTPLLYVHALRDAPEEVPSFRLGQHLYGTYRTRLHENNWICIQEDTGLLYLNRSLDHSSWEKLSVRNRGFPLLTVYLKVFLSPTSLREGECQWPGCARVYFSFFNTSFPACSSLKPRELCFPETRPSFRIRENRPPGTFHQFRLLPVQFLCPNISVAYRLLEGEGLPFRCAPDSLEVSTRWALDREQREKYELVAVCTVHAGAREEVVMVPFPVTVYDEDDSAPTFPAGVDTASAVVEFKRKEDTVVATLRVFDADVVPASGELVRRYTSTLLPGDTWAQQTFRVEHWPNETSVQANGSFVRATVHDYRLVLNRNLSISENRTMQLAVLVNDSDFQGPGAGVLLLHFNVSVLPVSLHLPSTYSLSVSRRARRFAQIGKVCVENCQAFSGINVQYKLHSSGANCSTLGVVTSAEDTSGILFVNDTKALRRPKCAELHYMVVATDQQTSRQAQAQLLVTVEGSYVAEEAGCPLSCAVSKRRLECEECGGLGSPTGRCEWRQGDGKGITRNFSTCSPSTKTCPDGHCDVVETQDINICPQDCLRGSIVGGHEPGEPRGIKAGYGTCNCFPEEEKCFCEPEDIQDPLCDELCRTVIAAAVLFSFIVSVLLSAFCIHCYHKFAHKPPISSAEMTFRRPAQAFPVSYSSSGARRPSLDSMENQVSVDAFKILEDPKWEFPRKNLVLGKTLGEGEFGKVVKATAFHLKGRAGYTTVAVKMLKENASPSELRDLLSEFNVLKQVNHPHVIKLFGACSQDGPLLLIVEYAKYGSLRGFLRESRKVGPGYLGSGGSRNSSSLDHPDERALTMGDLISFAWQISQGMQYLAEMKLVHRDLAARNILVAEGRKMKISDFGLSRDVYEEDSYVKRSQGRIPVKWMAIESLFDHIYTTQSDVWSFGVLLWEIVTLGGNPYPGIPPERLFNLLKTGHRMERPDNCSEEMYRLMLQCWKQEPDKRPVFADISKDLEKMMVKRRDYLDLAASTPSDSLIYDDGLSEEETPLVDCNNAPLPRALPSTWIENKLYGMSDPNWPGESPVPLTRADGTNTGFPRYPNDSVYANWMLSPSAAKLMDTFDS

Row | SMILES | inhibition [1] [%] | inhibition [2] [%] | inhibition [3] [%] | inhibition [4] [%] | inhibition [5] [%] | inhibition [6] [%] | inhibition [7] [%] | inhibition [8] [%] | inhibition [9] [%] | inhibition [10] [%] | inhibition [11] [%] | inhibition [12] [%] | inhibition [13] [%] | inhibition [14] [%] | inhibition [15] [%] | inhibition [16] [%] | inhibition [17] [%] | inhibition [18] [%] | inhibition [19] [%] | inhibition [20] [%]
1 | NC(=O)c1sc(-n2cnc3ccccc32)cc1OCc1ccccc1Br | 15.3 | 9.12 | 9.57 | 7.48 | 10.1 | 7.25 | 12.9 | -2.72 | -2.44 | 0.26 | -0.37 | 4.6 | 4.76 | 2 | 6.42 | 2.8 | 18.9 | 0.68 | 1.87 | 1.54
2 | CN(C)CCCn1c(-c2nonc2N)nc2cnccc21 | 8.31 | 1.31 | 3.53 | 5.53 | 4.62 | 2.96 | 6.8 | -0.98 | -4.16 | -4.3 | 0.37 | 4 | 4.06 | 0.92 | 1.59 | 1.08 | -3.93 | 0.54 | 0.77 | 1.3
3 | NS(=O)(=O)c1ccc(-c2cc3ccncc3cc2OCc2ccccc2)cc1 | 8.79 | 3.44 | 8.77 | 5.03 | 11 | -0.21 | 6.83 | 0.62 | 1.62 | 2.96 | 0.64 | 2.94 | 4.44 | 1.38 | 3.06 | 3.48 | 16 | 0.6 | 2.21 | 4.15
4 | CS(=O)(=O)CCNCc1nc(-c2ccc3ncnc(Nc4ccc(OCc5cccc(C(F)(F)F)c5)cc4)c3c2)cs1 | 5.88 | 4.48 | 2.59 | 4.03 | 4.18 | 6.29 | 7.64 | -0.76 | -3.56 | 0.35 | 2.72 | 4.74 | 5.07 | 5.84 | 6.51 | 0.85 | 2.82 | 0.72 | 3.3 | 0.13
5 | O=C1Nc2ccc(-c3cccnc3)cc2C1=Cc1cc(Br)c(O)c(Br)c1 | 1.19 | -1.31 | 8.32 | 8.46 | 18.3 | 2.96 | 12.1 | 12.3 | 57.9 | -3.33 | -2.96 | 3.68 | 8.99 | 1.2 | 2.63 | 52.5 | 80.6 | 1.09 | 3.05 | 4.7
6 | CCS(=O)(=O)c1ccc(OC)c(Nc2ncc(-c3cccc(OC)c3)o2)c1 | 67.1 | 3.89 | 3.42 | 9.78 | 43.3 | 30.7 | 79.4 | 2.74 | 30.6 | -0.11 | -2.39 | 8.3 | 35.5 | 3.35 | 16.1 | 49 | 90.6 | 2.52 | 15.3 | 7.51
7 | O=S(=O)(CCOCc1ccc(-c2ccc3ncnc(Nc4ccc(OCc5cccc(F)c5)c(Cl)c4)c3c2)o1)c1ccccc1 | 7.27 | 3.62 | 1.46 | 2.65 | 3.57 | 0.66 | 0.4 | -1.31 | -2.52 | 1.93 | 1.2 | 0.41 | 0.9 | 3.25 | 2.48 | 1.59 | 5.35 | -0.03 | -0.95 | -0.1
8 | Cc1ccc2c(-c3ccnc(Nc4ccc5c(c4)OCCO5)n3)c(-c3ccc(C(F)(F)F)cc3)nn2n1 | 5.72 | -0.07 | 4.33 | 1.22 | 2.46 | 1.69 | 5.52 | -0.03 | 0.07 | -0.8 | -4.13 | -0.12 | 3.34 | -0.68 | 6.26 | -0.74 | 2.22 | -0.07 | 0.6 | -1.98
9 | COc1cc(Nc2nccc(-c3cnn4ncccc34)n2)cc(OC)c1 | 33.6 | 4 | 22.3 | 57 | 87 | 17.1 | 63.9 | 0.34 | 6.85 | -0.4 | 61.2 | 9.2 | 42.9 | 7.05 | 39.6 | 26.8 | 64.4 | 3.06 | 35.6 | 0.98
10 | CN(C)C(=O)O[C@@H]1CN[C@@H](C#Cc2cc3ncnc(Nc4ccc(OCc5cccc(F)c5)c(Cl)c4)c3s2)C1 | 0.86 | -3.14 | -2.46 | 1.04 | 4.92 | 3.94 | 3.62 | -1.8 | -0.67 | 6.58 | 0.74 | 2.88 | 6.39 | 1.52 | 4.73 | 0.44 | 8.64 | -0.35 | -0.22 | -3.09
11 | Nc1nccc(-c2c(-c3ccc(F)cc3)nn3cc(C(F)(F)F)ccc23)n1 | 3.56 | 1.05 | -2.78 | 4.58 | 2.24 | 1.35 | 1.39 | 0.31 | -1.94 | -0.75 | -1.5 | 0.64 | 4.1 | 1.2 | 3.87 | 2.37 | -0.22 | -0.73 | 0.6 | -2.97
12 | ON=C1CCc2cc(-c3nc(C4CCNCC4)[nH]c3-c3ccncc3)ccc21 | 8.46 | -6.87 | 1.8 | 1.07 | 2.47 | 2.03 | 0.66 | 0 | -2.67 | 2.82 | 0.36 | 1.46 | 2.88 | 1.37 | 1.77 | -4.28 | -5.17 | -0.93 | -2.5 | -3.45
13 | Oc1cccc(-c2nc(-c3ccccc3)[nH]c2-c2ccncc2)c1 | 71.2 | 1.43 | 5.25 | 4.41 | 9.95 | 18.7 | 63.2 | 3.43 | 8.65 | -2.15 | 1.53 | 5.02 | 9.92 | 3.23 | 15.7 | 3.62 | 12.3 | 1.47 | 2.85 | 3.43
14 | N#Cc1c(NC(=O)c2ccccc2F)sc2c1CCCC2 | 1.78 | -0.97 | -3.33 | 1.04 | 0.32 | -4.11 | -4.48 | 2.55 | 1.79 | 0.7 | 0.42 | -1.7 | 0.35 | -1.22 | 3.44 | -2.62 | -0.58 | -0.05 | 3 | -0.84
15 | CN(C)C(=O)O[C@H]1CN[C@H](C#Cc2cc3ncnc(Nc4ccc(OCc5cccc(F)c5)c(Cl)c4)c3s2)C1 | 9.1 | 1.31 | 5.82 | 4.25 | 4.65 | 3.86 | 6.56 | 0.59 | 0.93 | -7.75 | -0.76 | 3.98 | 6.52 | 2.98 | 5.32 | 1.02 | 12 | 1.42 | 1.79 | 2.9
16 | CN(C)c1cc2c(Nc3ccc4c(cnn4Cc4ccccc4)c3)ncnc2cn1 | 34.4 | 1.53 | 0.62 | 2.34 | 2.03 | 3.91 | 13.1 | -0.2 | 1.29 | 0.89 | 0.09 | 3.97 | 9.92 | 2.74 | 5.29 | 3.66 | 14.7 | 0.72 | 1.68 | 1.75
17 | C[C@@H](Oc1cc(-n2cnc3ccc(OC[C@@H](O)CO)cc32)sc1C(N)=O)c1ccccc1Cl | 10.8 | -4.17 | 6.85 | 1.32 | 11.6 | 3.67 | 5.14 | 0.51 | 2.19 | 1.72 | 0.64 | -0.35 | -0.09 | 2.55 | 14.6 | -0.47 | 18.2 | -0.26 | 2.04 | 0.33
